From PubChem BioAssay come the findings set out here.

Test [1] can be described thus: HepG2 liver cancer cell viability effects, profiling panel, resazurin fluorescence, 24 h, PK04 Diversity Set (AID 1172). The note with it: higher = more signal.
Test [2] is described as follows: basal S. cerevisiae growth modulation, no modifier, primary screen, OD600, strain BY4716, 24 h, basal condition (AID 1173). The note with it: OD600, 24 h, higher = more signal, called active from +8 up or from −8 down.
Test [3] can be described thus: MM1S myeloma cell viability, profiling panel, resazurin fluorescence, basal, 24 h, PK04 Diversity Set (AID 1174).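 Also: MM1S multiple myeloma cell line.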 The conditions noted are these: higher = more signal, called active from +8 up or from −8 down.
Test [4] has as its target Dihydroorotate dehydrogenase (quinone), mitochondrial (Plasmodium falciparum (isolate 3D7)) (UniProt Q08210). Description: PfDHODH enzyme inhibitors, primary screen, biochemical, C-terminal His tag, absorbance 600 nm (AID 1175).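 Also: recombinant parasite enzyme with a five histidine tag at its C terminus.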 The conditions noted are these: DCIP absorbance 600 nm, higher = more signal, called active from +8 up or from −8 down.
Test [5] in a line: P. aeruginosa biofilm formation inhibitors, primary screen, strain PAO1, LB-PBS medium, absorbance 600 nm (AID 1176). The note with it: P. aeruginosa PAO1 growth/biofilm, A600, 12 h; higher = more signal.
The nature of test [6]: S. cerevisiae RM11-1a growth modifiers, primary screen, strain RM11-1a, OD600, basal, 24 h (AID 1177).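 Also: cultures grown under basal conditions with no added stressor.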 The conditions noted are these: OD600, 24 h, higher = more signal, called active from +8 up or from −8 down.
A short description of test [7]: E. coli acrAB mutant growth effects, primary screen, E. coli filamentation inducers, strain DRC39, OD650, 24 h (AID 1178).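 Also: growth measured as culture turbidity by optical density at 650 nm.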 The note with it: higher = more signal, called active from +8 up or from −8 down.
Test [8] in a line: E. coli acrAB mutant growth effects, primary screen, E. coli filamentation inducers, strain DRC39, OD650, 48 h (AID 1179).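 Also: screen aims at cell division blockers that make cells filament.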 The note with it: E. coli DRC39 delta-acrAB growth, higher = more signal, called active from +8 up or from −8 down.
Test [9] is described as follows: RPMI8226 myeloma cell viability, profiling panel, resazurin fluorescence, basal, 24 h, PK04 Diversity Set (AID 1180).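 Also: RPMI8826 multiple myeloma cell line at 5000 cells per well.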 The note with it: higher = more signal.
Test [10] concerns the target E3 ubiquitin-protein ligase XIAP (Homo sapiens) (UniProt P98170). The test can be described thus: XIAP binders, primary screen, biophysical, small-molecule microarray, fluorescence 635 nm (AID 1181).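 Also: score merges 667 nm emission and signal to noise over triplicate slides.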 The note with it: small-molecule microarray binding, higher = more signal.
Test [11] concerns XIP peptide (Xip251-270) binding. The test can be described thus: small-molecule binders of XIP peptide, primary screen, biochemical, small-molecule microarray, fluorescence 635/667 nm, 0.1 µg/mL protein (AID 1182). The conditions noted are these: fluorescent protein binding, 635 nm, higher = more signal, called active from +8 up or from −8 down.
Another test deals with XIP peptide (Xip251-270). Description: small-molecule binders of XIP peptide, primary screen, biochemical, small-molecule microarray, fluorescence 635/667 nm, 0.5 µg/mL protein (AID 1183). The conditions noted are these: small-molecule microarray binding, fluorescence 635 nm; higher = more signal.
Test [12] can be described thus: Plasmodium falciparum growth inhibition, primary screen, strain 3D7, DAPI fluorescence, 100 nL (AID 1184).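 Also: parasites grown inside human red blood cells in medium with human serum.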 The conditions noted are these: P. falciparum 3D7 growth, 3 d, higher = more signal.
For test [13], the target named is Homeobox protein Hox-A13 (Mus musculus) (UniProt Q62424). The test can be described thus: inhibitors of HoxA13-DNA binding, primary screen, biochemical, fluorescence polarization, labeled oligonucleotide (AID 1185). The conditions noted are these: 15 min, higher = more signal, called active from +8 up or from −8 down.
Test [14] in a line: inhibitors of hydroxyurea-induced Chk1 phosphorylation, primary screen, imaging, HeLa, phospho-Chk1 antibody, percent positive cells (AID 1186). The note with it: hydroxyurea-induced phospho-Chk1 immunofluorescence imaging, higher = more signal.
Test [15] can be described thus: inhibitors of hydroxyurea-induced Chk1 phosphorylation, primary screen, imaging, HeLa, phospho-Chk1 nuclear intensity (AID 1187). The note with it: hydroxyurea-induced phospho-Chk1 immunofluorescence imaging, higher = more signal.

Active and inactive are the calls of the source. Unless noted, no rule for the calls is given here.

Sequence of E3 ubiquitin-protein ligase XIAP (Homo sapiens) (P98170 whole entry, looked up): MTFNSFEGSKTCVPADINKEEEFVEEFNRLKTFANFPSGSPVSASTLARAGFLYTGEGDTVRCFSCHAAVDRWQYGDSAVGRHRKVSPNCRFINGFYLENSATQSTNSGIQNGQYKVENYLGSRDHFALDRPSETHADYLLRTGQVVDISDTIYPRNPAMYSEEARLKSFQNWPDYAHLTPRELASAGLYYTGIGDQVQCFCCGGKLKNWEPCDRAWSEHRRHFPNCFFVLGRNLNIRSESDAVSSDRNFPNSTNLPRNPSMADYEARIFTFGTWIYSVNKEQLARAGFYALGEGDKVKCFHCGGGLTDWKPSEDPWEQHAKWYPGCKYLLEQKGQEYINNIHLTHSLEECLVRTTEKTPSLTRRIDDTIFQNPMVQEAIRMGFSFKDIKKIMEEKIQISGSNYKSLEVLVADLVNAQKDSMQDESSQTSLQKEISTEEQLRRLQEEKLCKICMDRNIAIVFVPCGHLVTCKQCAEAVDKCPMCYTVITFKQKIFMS
Sequence of Dihydroorotate dehydrogenase (quinone), mitochondrial (Plasmodium falciparum (isolate 3D7)) (Q08210 whole entry, looked up): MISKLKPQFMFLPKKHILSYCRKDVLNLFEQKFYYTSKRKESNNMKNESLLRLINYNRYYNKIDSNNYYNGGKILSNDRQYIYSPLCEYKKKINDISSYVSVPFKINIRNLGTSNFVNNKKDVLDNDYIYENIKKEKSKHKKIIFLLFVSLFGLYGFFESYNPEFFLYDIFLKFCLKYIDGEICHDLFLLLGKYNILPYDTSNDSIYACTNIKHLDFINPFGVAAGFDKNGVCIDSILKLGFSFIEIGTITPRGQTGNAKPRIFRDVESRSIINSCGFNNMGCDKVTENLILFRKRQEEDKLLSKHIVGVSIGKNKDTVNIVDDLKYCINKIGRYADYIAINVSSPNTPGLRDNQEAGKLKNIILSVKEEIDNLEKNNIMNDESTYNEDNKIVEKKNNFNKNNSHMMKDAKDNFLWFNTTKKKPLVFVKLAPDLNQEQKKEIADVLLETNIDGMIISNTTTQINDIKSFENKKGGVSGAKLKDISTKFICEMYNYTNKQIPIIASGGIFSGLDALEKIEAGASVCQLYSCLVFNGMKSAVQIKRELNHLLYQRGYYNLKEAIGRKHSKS
Sequence of Homeobox protein Hox-A13 (Mus musculus) (Q62424 whole entry, looked up): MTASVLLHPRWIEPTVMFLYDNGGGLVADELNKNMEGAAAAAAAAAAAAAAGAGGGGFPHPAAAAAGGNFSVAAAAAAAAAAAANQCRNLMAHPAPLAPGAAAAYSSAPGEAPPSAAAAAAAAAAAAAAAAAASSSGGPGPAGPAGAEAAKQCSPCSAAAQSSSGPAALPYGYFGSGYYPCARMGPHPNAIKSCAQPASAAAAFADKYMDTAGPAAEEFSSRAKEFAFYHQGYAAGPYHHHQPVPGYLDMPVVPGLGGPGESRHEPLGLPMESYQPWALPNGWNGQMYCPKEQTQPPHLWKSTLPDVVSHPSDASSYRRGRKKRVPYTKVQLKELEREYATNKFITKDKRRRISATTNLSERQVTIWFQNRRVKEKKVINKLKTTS

On to `COc1ccc([Si](C)(C)[C@H]2[C@H](CC(=O)N3CCC[C@H]3CO)O[C@@]3(C(=O)N(Cc4ccc(N5CCOC5=O)cc4)c4ccccc43)[C@@H]2C)cc1`, for which the z-score in [1] was -0.0717; in [2], 0.686 (inactive); in [3] it was -0.255 (inactive); in [5], 0.189 (inactive); in [6] it was 1.35 (inactive); in test [7], 0.0286 (inactive). The z-score is -0.16 (inactive) in [8]; -0.404 in test [9]; -0.738 in test [12]; -3.99 (inactive) in [13]; 0.222 (inactive) in test [14]; 0.0857 (inactive) in test [15]. The composite z-score was -2.97 (inactive) in [4], -0.0356 in test [10], 0.214 (inactive) in test [11] and 0.719 in the test on XIP peptide (Xip251-270).
As for `COC(=O)[C@@]1(Cc2ccc(OC)cc2)[C@H]2c3cc(C(=O)N4CCCC4)n(CCc4c[nH]c5ccc(OC)cc45)c3C[C@H]2CN1C(=O)c1ccccc1`, the z-score was -1.23 in test [1]; 1.26 (inactive) in test [2]; -3.31 (inactive) in [3]; 1.54 (inactive) in test [5]; 0.708 (inactive) in [6]; -0.456 (inactive) in test [7]. Also, the z-score in test [8] is -0.0765 (inactive); in test [9] it was -3.35; in test [12], -1.71; in test [13], -2.82 (inactive); in [14], 0.513 (inactive); in test [15], 0.399 (inactive). Moreover, the composite z-score was -0.112 (inactive) in test [4], 0.123 in test [10], 0.203 (inactive) in [11] and 0.0718 in the test with XIP peptide (Xip251-270).
Consider `COCCCNC(=O)[C@@H]1c2ccccc2C(=O)N(C(C)C)[C@H]1c1ccc(CO)cc1`, for which the z-score in test [1] is -0.388; in test [2], 0.214 (inactive); in test [3] it was 0.054 (inactive); in test [5], 0.168 (inactive); in test [6], 1.03 (inactive); in test [7], 0.0099 (inactive). The z-score was -0.525 (inactive) in test [8]; -0.0303 in test [9]; -0.324 in [12]; -1.03 (inactive) in test [13]; -0.244 (inactive) in test [14]; -0.504 (inactive) in test [15]. Moreover, the composite z-score in test [4] is 0.367 (inactive); in [10], -0.127; in test [11], 0.147 (inactive); with XIP peptide (Xip251-270) it was -0.0343.
`CC(C)C[C@@H]1NC(=O)[C@@H]2C[C@H](C(=O)NCCCCCCN)[C@H](c3cccc(OCCO)c3)N2C1=O`: the z-score in [1] is -0.821; in test [2], -0.568 (inactive); in test [3], 0.542 (inactive); in test [5], 0.379 (inactive); in test [6] it was 0.473 (inactive); in test [7], -0.0795 (inactive). Moreover, the z-score was -0.74 (inactive) in test [8]; -0.0399 in [9]; -0.969 in [12]; -3.79 (inactive) in [13]; -0.349 (inactive) in test [14]; -0.207 (inactive) in test [15]. For the same compound, the composite z-score in test [4] was 1.05 (inactive); in [10], 0.0264; in test [11], 1.6 (inactive); in the test with XIP peptide (Xip251-270), 0.891.
On to `CC(C)=C1C(=O)C(c2ccccc2)=C2CN3C(=O)N(CCc4ccccc4)C(=O)[C@]3(Cc3ccc(C(F)(F)F)cc3)[C@H]21`, for which the z-score in [1] is -1.09; in test [2], 0.908 (inactive); in test [3], -1.32 (inactive); in test [5], 0.799 (inactive); in test [6], 0.12 (inactive); in test [7] it was -0.943 (inactive). For the same compound, the z-score is -0.633 (inactive) in [8]; -1.19 in [9]; -0.503 in [12]; -1.59 (inactive) in test [13]; 0.551 (inactive) in test [14]; 0.465 (inactive) in test [15]. Further, the composite z-score in test [4] was -0.29 (inactive); in test [10], -0.213; in [11] it was 1.05 (inactive); in the test with XIP peptide (Xip251-270) it was -0.498.
Regarding `COCCCNC(=O)[C@@]1(CCC(=O)OC(C)(C)C)N=C(c2ccc(OCCCO)cc2)O[C@H]1c1ccccc1N=[N+]=[N-]`, the z-score in test [1] is 1.6; in test [2], -0.497 (inactive); in test [3], -0.0477 (inactive); in [5] it was -0.165 (inactive); in test [6], 0.252 (inactive); in test [7], 1.42 (inactive). The z-score in test [8] was 0.268 (inactive); in test [9] it was 0.72; in [12], -2.39; in [13], -4.09 (inactive); in test [14], 0.739 (inactive); in test [15], 1.43 (inactive). The composite z-score in [4] is -0.291 (inactive); in test [10] it was -0.0773; in test [11] it was 3.51 (inactive); in the test with XIP peptide (Xip251-270), 0.476.
As for `COc1ccc([Si](C)(C)[C@@H]2[C@@H](CC(=O)N3CCC[C@H]3CO)O[C@]3(C(=O)N(Cc4cccc(N5C(=O)COc6ccccc65)c4)c4ccccc43)[C@H]2C)cc1`, the z-score in test [1] is -1.58; in [2], 0.107 (inactive); in test [3], -3.43 (inactive); in [5], 0.425 (inactive); in test [6] it was 0.0195 (inactive); in test [7], 0.719 (inactive). Besides, the z-score in [8] is 0.374 (inactive); in [9] it was -5.39; in test [12], -0.317; in test [13], -2.42 (inactive); in test [14] it was -0.167 (inactive); in test [15], -0.614 (inactive). Further, the composite z-score in test [4] was -1.54 (inactive); in [10] it was -0.102; in [11], 0.527 (inactive); in the test on XIP peptide (Xip251-270) it was 0.608.
With `COc1cc(NN2C(C(O)c3ccc(N(C)C)cc3)C=CC3C(=O)N(c4ccccc4)C(=O)C32)cc(OC)c1OC` (stereo not drawn), the z-score was -1.16 in [1]; 0.744 (inactive) in [2]; -0.581 (inactive) in [3]; 0.794 (inactive) in test [5]; -0.591 (inactive) in test [6]; -0.0722 (inactive) in [7]. Moreover, the z-score was -1.45 (inactive) in test [8]; -1.46 in [9]; -0.289 in [12]; -4.2 (inactive) in test [13]; 0.111 (inactive) in test [14]; -0.0651 (inactive) in [15]. The composite z-score is -1.1 (inactive) in test [4], 0.38 in [10], 0.596 (inactive) in test [11] and 0.0721 in the test with XIP peptide (Xip251-270).
